Broadly, the inhibition is how much of the control response was suppressed.

Structures are written as SMILES. The whole screen tested about 1,100 compounds, of which about 1,000 (91%) were called active.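 How the source made its calls: active means inhibition above 3 SD of the buffer control wells (cut at about 41% in these data); inactive means the rest.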 The set was probably picked from earlier hits. The list is a sample of the results.

A short description of the experiment: reduced carbachol calcium response, RGS4-induced M3R cells, confirmation, RGS4 activator project, cell-based, HEK293 M3R/RGS4 inducible, calcium flux, duplicate (AID 602282).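 Further: signal is the integrated peak-minus-minimum Fluo4 fluorescence over baseline ratio.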 The following applies: carbachol calcium flux Fluo4, at 10 µM, hits give high values. For orientation: Calcium assays in cells follow changes in intracellular calcium, usually with a dye or a luminescent sensor.
`C=CC12CN(C)[C@@H]3C4CO[C@H](C[C@H]41)[C@]1(C(=O)Nc4ccccc41)[C@@H]32` (some centres not stated): the inhibition is 84% (active).

`CC(C)Oc1cccc(C(=O)C2CCCN(C3CCOCC3)C2)c1` (configuration not stated): the inhibition was 42.5% (active).

Values taken from PubChem BioAssay AID602282 (Johns Hopkins Ion Channel Center, 2012).
